PriA SSB inh = blocks PriA binding to SSB C-terminal tail; inhibition, % at 33 µM; AID 1272365; AlphaScreen SSBct-PriA binding, biotinylated peptide; 430,000 compounds, 0.6% hits; in the data active means inhibition mostly above about 37%, no sharp cut-off; inactive means mostly below about 20%;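 further: plate controls were negative control peptide for no effect and reference peptide for full effect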
Anthrax LF prot = anthrax lethal factor protease inhibition; 360,000 compounds, 0.12% hits; multiplex microsphere protease cleavage assay, LF; inhibition, % at 10 µM; AID 588501; further: plate controls were buffer without enzyme for full effect and enzyme alone for no effect
Target sequence (P15917 whole entry, looked up): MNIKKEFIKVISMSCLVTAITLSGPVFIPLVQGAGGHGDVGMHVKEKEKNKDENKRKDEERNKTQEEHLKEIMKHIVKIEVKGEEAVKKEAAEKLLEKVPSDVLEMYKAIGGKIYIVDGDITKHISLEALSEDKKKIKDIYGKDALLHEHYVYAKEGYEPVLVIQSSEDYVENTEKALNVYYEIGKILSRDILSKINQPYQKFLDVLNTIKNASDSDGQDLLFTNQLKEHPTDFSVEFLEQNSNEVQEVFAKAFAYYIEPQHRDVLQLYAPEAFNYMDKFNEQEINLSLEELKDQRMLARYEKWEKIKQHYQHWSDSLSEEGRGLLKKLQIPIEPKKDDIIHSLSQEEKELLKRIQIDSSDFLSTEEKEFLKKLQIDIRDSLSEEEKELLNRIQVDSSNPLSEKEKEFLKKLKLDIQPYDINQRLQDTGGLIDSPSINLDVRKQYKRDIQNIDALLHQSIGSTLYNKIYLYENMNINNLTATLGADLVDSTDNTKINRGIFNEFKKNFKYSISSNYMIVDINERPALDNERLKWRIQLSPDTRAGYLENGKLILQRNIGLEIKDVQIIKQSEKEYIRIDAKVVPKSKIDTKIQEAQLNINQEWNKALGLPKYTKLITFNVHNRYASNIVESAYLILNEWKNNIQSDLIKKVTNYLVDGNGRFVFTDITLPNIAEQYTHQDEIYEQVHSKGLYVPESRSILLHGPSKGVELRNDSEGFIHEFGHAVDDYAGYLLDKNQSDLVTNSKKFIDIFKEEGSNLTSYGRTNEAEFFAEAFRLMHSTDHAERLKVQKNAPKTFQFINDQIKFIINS
BoNT-A LC inh2 = inhibitors of Botulinum neurotoxin A light chain protease | inhibition, % at 10 µM | AID 588499 | multiplex microsphere protease substrate cleavage, flow cytometry | 360,000 compounds, 0.17% hits; further: plate controls were buffer without enzyme for full effect and enzyme alone for no effect
Bead autofluor = flagged as autofluorescent in microsphere protease counterscreen. fluorescence intensity (no concentration beside the values). compound autofluorescence counterscreen, microsphere flow cytometry; active compounds read high. 360,000 compounds, 3.1% hits; in the data active means fluorescence intensity above about 16000; inconclusive means no clear call, values can overlap the other calls
BoNT F protease = blocks Botulinum neurotoxin F light chain protease; Multiplex microsphere protease cleavage assay, flow cytometry; inhibition, % at 10 µM; 360,000 compounds, 0.22% hits; AID 588497; in the data active means inhibition above about 35%, passing the limit was not always enough; inconclusive means no clear call, values can overlap the other calls; further: plate controls were buffer without enzyme for full effect and enzyme alone for no effect
Active calls of the source: *; ? = inconclusive; . = no result given; ! = repeats disagree. A selection: hits, their analogues and other compounds. The true share with any hit is near 3.1%. Unless noted, no stated cut-off is given here; in the data, active means inhibition above about 30%; inconclusive means no clear call, values can overlap the other calls; inactive means below that.

SMILES | PriA SSB inh | Anthrax LF prot | BoNT-A LC inh2 | Bead autofluor | BoNT F protease
Cc1nc2scc(-c3cccs3)c2c(=O)[nH]1 | 4.1 | -1.3 | -4.2 | 25937* | -6.9
COC(=O)c1sccc1-c1ccc(/C=N/OC(=O)c2ccccc2)o1 | . | -2.6 | 5.5 | 20465* | 5.4
CC(=O)N1CCc2c(sc(NC(=O)Cc3ccc(F)cc3)c2C#N)C1 | 60.1* | -1.1 | 1.9 | 3995 | 6.4
CCc1ccc(-c2cn(-c3nc(C)cc(C)n3)c(=N)o2)cc1 | -2.2 | -2.4 | -1.0 | 23477* | -3.3
COc1nc(-c2ccccc2)cc(-c2ccc(OC)c(OC)c2)n1 | -11.7 | -0.6 | 0.5 | 19447* | -1.7
CNC(=O)CSc1nc(N)c(NC(=O)c2ccco2)c(=O)[nH]1 | -2.0 | . | . | . | .
CCCCC(=O)Nc1c(O)c2ccccc2[nH]c1=O | -0.5 | -0.5 | -1.5 | 21304* | -0.8
Cc1noc(C)c1CC(=O)NCc1cnn2ccccc12 | 0.0 | . | . | . | .
CC(C)CC(=O)CN1C(=O)C2(OCCO2)c2ccccc21 | -4.8 | 1.6 | -1.6 | 23745* | -0.9
Nc1cc(N2CCCCC2)c(Cl)cc1[N+](=O)[O-] | 11.7 | -12.1 | ? | 21335* | 6.0
CCOc1ccc(S(=O)(=O)N2CC[C@H](S(C)(=O)=O)C2)cc1F | -13.0 | . | . | . | .
COc1ccc(CNC(=O)NCC[C@H](O)C2CC2)cc1 | -7.0 | . | . | . | .
CCN(CC)C(=O)c1cccc(-c2ccc(OC)cc2)c1 | -6.6 | -0.7 | 0.9 | 21818* | 0.0
Cc1ccc(S(=O)(=O)n2nc(-c3ccc(Cl)cc3)nc2NCc2ccco2)cc1 | 9.9 | -6.2 | ? | 23333* | -5.7
Cc1cnc2n(c1=O)C(CC(=O)NCc1ccc(Cl)cc1)CS2 (stereo not given) | -9.0 | . | . | . | .
CN(C)c1ccc(CNCCC(Cc2ccccc2)c2ccco2)cc1 (stereo not given) | 57.1* | -4.7 | -1.5 | 4444 | -5.7
COc1ccc(OCCOC(=O)c2cccc(-n3cnnn3)c2)cc1 | -0.8 | -0.5 | -1.0 | 20878* | -3.2
CCCc1nnsc1C(=O)N[C@H]1CCN(c2ccc(C(F)(F)F)cn2)C1 | -13.0 | . | . | . | .
C=C(C)C1CC=C(C)C(=NNC(=S)Nc2ccc(C)cc2)C1 (stereo not given) | 30.3 | . | . | . | .
O=C(Nc1nnc(S(=O)(=O)N2CCCCCC2)s1)c1ccccc1 | 101.0* | -3.8 | -0.3 | 4352 | 0.3
O=C(NCC(c1ccc(F)cc1)N1CCOCC1)C(=O)Nc1ccon1 (stereo not given) | -12.0 | . | . | . | .
COc1ccc(NC(=O)N2c3ccc(OC)cc3C(C)=CC2(C)C)cc1 | 54.0* | -2.1 | 0.1 | 2080 | -5.5
COc1ccccc1NC(=O)N1CCN(c2cccc(C(F)(F)F)c2)CC1 | -11.6 | -1.3 | -1.4 | 23145* | -3.3
Nc1nc(-c2cc3ccccc3oc2=O)cs1 | -15.0 | . | . | . | .
CS(=O)(=O)c1ccc(CCC(=O)NCc2cccc(Oc3ccccn3)c2)cc1 | -19.0 | . | . | . | .
SMILES | PriA SSB inh | Anthrax LF prot | BoNT-A LC inh2 | Bead autofluor | BoNT F protease
O=C(CSCC(=O)N1CCCCC1)OCC(=O)c1c[nH]c2ccccc12 | -22.5 | 47.3* | 33.2* | 16086 | 18.3
C=CCSc1nc(O)c(CC)c(=O)n1C(C)CC (stereo not given) | -7.5 | -4.5 | ? | 24804* | -6.4
O=C(CN1C(=O)c2ccccc2S1(=O)=O)N1CCOCC1 | -5.0 | -7.5 | 9.5 | 20391* | 8.9
COCCCn1c(=O)c2ccccc2n(Cc2nc(-c3ccc(OC(C)C)cc3)no2)c1=O | 8.0 | . | . | . | .
COc1cc2[nH]c(=S)n(Cc3cccs3)c(=O)c2cc1OC | -9.2 | -1.3 | -0.7 | 4424 | -0.2
C=CCn1cc(/C=C2/NC(=O)NC2=O)c2ccccc21 | -4.3 | -9.7 | -0.4 | 4620 | ?
CCNc1nc(N)nc(Oc2ccc(OCCOc3ccccc3)nn2)n1 | -7.1 | -4.2 | -4.7 | 17908* | -12.2
Cc1ccc(NC(=O)C[C@@H]2Nc3ccccc3NC2=O)c(Br)c1 | -20.0 | . | . | . | .
COc1ccc(Cl)cc1-n1nnc(C(=O)N2CCc3ccccc3C2)c1C | -10.0 | . | . | . | .
O=C(N/C(=C/c1ccc([N+](=O)[O-])cc1)C(=O)N1CCCC1)c1ccccc1 | -4.0 | -6.9 | -1.8 | 4216 | 4.8
Cc1cccc(S(=O)(=O)NCCn2ncccc2=O)c1 | -10.0 | . | . | . | .
COC(=O)CSC(C(=O)Nc1ccc(C)c(C)c1)c1ccccc1 (stereo not given) | -18.6 | -1.4 | 0.4 | 22778* | -0.4
COc1ccc(N2C(=O)c3ccccc3NC23CCCCC3)cc1 | 1.3 | 0.9 | -0.1 | 7732 | 6.7

Screens deposited in PubChem BioAssay by several laboratories.
